Laboratory results taken from the supplement of paper PMC10849652.
Of roughly 7,900 targets only a part is listed; those with a hit were picked by preference. About 0.6% of all pairs of compound and target were hits. Values without a mark were called inactive.

Legend:
Assay in all cases: log2 fold change, soluble protein after heating vs DMSO (PISA); higher = thermal stabilisation; K562 cells, 10 uM, 30 min; active = over 0.2 and 3.5 SD of the protein, either way, in both replicates (recomputed)
[1] = compound: CS(=O)(=O)c1ccc(-c2cnc(N)c(C(=O)Nc3ccccc3)n2)cc1
Method in brief: (§1)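 For each measurement, 10 μM compound was applied for 30 min to K562 cells at 2×10^6 cells/mL. Aliquots were heated for 3 min across 48°C-58°C, pooled, and extracted in PBS with 0.5% NP-40 at 4°C; the supernatant after 21,000xg for 90 min was soluble protein. This was quantified by TMTpro 16plex LC-MS/MS with channel sums equalised, and thermal stability was reported relative to control samples from duplicates, on a log2 fold-change scale.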

crizotinib = compound: C[C@@H](Oc1cc(-c2cnn(C3CCNCC3)c2)cnc1N)c1c(Cl)ccc(F)c1Cl [crizotinib]
Method in brief: as §1

[2] = compound: C[C@@H]1COCCN1C2=NC(=NC(=C2)C3(CC3)S(=O)(=O)C)C4=C5C=CNC5=CC=C4
Method in brief: as §1

[3] = compound: C[C@H](C1=CC=C(C=C1)C(=O)NC2=C3C=CNC3=NC=C2)N
Method in brief: as §1

duvelisib = compound: C[C@H](Nc1ncnc2nc[nH]c12)c1cc2cccc(Cl)c2c(=O)n1-c1ccccc1 [duvelisib]
Method in brief: as §1

gandotinib = compound: Cc1cc(Nc2cc(CN3CCOCC3)c3nc(C)c(Cc4ccc(Cl)cc4F)n3n2)n[nH]1 [gandotinib]
Method in brief: as §1

tozasertib = compound: Cc1cc(Nc2cc(N3CCN(C)CC3)nc(Sc3ccc(NC(=O)C4CC4)cc3)n2)n[nH]1 [tozasertib]
Method in brief: as §1

[4] = compound: Cc1cc(SCc2sc(-c3ccc(C(F)(F)F)cc3)nc2C)ccc1OCC(=O)O
Method in brief: as §1

doramapimod = compound: Cc1ccc(-n2nc(C(C)(C)C)cc2NC(=O)Nc2ccc(OCCN3CCOCC3)c3ccccc23)cc1 [doramapimod]
Method in brief: as §1

ispinesib = compound: Cc1ccc(C(=O)N(CCCN)[C@@H](c2nc3cc(Cl)ccc3c(=O)n2Cc2ccccc2)C(C)C)cc1 [ispinesib]
Method in brief: as §1

Target: EXOC7 (UniProt Q9UPT5)
- log2 fold change [1]: -0.062
- log2 fold change (crizotinib): -0.25
- log2 fold change [2]: -0.028
- log2 fold change [3]: 0.034
- log2 fold change (duvelisib): 0.027
- log2 fold change (gandotinib): -0.122
- log2 fold change (tozasertib): 0.027
- log2 fold change [4]: 0.05
- log2 fold change (doramapimod): -0.029
- log2 fold change (ispinesib): -0.346 (active)

Target: ETNK1 (UniProt Q9HBU6)
UniProt Q9HBU6, sequence (Q9HBU6 whole entry, looked up): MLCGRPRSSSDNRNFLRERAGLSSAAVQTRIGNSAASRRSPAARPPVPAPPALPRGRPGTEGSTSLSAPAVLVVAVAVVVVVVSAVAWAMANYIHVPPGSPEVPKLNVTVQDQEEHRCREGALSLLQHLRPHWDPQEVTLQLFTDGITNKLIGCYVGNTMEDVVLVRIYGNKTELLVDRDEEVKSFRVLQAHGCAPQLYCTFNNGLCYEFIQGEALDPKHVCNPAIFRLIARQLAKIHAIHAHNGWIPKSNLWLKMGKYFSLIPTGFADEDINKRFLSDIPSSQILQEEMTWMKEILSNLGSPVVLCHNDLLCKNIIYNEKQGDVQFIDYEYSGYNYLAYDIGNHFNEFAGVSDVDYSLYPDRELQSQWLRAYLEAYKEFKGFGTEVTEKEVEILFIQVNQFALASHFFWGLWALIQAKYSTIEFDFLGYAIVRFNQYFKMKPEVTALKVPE
- log2 fold change [1]: -0.006
- log2 fold change (crizotinib): -0.022
- log2 fold change [2]: 0.088
- log2 fold change [3]: -0.032
- log2 fold change (duvelisib): 0.075
- log2 fold change (gandotinib): -0.057
- log2 fold change (tozasertib): 0.021
- log2 fold change [4]: 0.118
- log2 fold change (doramapimod): 0.001
- log2 fold change (ispinesib): 0.059

Target: ERCC6 (UniProt Q03468)
UniProt Q03468, sequence (Q03468 whole entry, looked up): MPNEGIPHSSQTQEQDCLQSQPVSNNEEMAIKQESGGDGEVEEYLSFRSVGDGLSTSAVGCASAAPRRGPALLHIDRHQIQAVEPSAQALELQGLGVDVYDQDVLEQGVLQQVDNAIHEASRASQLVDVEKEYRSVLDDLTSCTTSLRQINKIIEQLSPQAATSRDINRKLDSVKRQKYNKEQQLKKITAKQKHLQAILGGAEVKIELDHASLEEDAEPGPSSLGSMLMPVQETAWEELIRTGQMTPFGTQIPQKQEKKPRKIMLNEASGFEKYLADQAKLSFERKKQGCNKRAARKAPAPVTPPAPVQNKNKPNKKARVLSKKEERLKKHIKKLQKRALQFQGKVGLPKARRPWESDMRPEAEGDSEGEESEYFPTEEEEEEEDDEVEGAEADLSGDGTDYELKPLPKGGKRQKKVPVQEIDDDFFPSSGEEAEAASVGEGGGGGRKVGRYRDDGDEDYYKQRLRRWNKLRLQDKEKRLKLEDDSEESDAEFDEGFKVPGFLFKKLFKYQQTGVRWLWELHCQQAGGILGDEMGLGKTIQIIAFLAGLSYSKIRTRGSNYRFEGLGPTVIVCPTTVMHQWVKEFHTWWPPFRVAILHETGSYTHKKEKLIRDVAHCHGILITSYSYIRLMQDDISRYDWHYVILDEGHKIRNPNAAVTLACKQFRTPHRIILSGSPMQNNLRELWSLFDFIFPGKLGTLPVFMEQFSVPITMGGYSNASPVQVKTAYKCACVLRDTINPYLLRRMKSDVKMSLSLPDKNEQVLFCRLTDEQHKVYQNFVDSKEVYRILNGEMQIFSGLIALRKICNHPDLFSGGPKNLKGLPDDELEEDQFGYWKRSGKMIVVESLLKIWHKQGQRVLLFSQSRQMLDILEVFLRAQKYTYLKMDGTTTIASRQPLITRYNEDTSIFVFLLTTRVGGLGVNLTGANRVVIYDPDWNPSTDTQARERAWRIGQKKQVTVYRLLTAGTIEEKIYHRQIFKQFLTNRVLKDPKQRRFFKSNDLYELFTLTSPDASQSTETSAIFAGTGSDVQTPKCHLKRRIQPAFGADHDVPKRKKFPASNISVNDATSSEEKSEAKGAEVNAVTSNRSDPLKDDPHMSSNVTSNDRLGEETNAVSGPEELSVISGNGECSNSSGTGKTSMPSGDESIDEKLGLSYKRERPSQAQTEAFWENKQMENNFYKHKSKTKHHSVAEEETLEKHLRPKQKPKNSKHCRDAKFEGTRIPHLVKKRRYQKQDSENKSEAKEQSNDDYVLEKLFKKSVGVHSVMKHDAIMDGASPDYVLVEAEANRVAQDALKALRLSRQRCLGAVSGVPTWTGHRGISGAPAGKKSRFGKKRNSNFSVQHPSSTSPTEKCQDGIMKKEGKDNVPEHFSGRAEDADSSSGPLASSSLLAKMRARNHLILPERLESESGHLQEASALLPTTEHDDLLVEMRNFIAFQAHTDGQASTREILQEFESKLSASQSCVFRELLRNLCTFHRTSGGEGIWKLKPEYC
- log2 fold change [1]: -0.12
- log2 fold change (crizotinib): 0.061
- log2 fold change [2]: 0.011
- log2 fold change [3]: -0.127
- log2 fold change (duvelisib): 0.044
- log2 fold change (gandotinib): 0.017
- log2 fold change (tozasertib): -0.051
- log2 fold change [4]: -0.103
- log2 fold change (doramapimod): 0.053
- log2 fold change (ispinesib): 0.152

Target: EHD2 (UniProt Q9NZN4)
- log2 fold change [1]: 0
- log2 fold change (crizotinib): -0.068
- log2 fold change [2]: 0.077
- log2 fold change [3]: -0.008
- log2 fold change (duvelisib): 0.048
- log2 fold change (gandotinib): -0.028
- log2 fold change (tozasertib): -0.003
- log2 fold change [4]: 0.002
- log2 fold change (doramapimod): 0
- log2 fold change (ispinesib): -0.007

Target: DNAJB12 (UniProt Q9NXW2)
- log2 fold change [1]: 0.02
- log2 fold change (crizotinib): -0.029
- log2 fold change [2]: 0.038
- log2 fold change [3]: 0.035
- log2 fold change (duvelisib): -0.009
- log2 fold change (gandotinib): -0.073
- log2 fold change (tozasertib): -0.001
- log2 fold change [4]: 0.097
- log2 fold change (doramapimod): -0.034
- log2 fold change (ispinesib): -0.227 (active)

Target: CTSV (UniProt O60911)
- log2 fold change [1]: 0.073
- log2 fold change (crizotinib): -1.59 (active)
- log2 fold change [2]: 0.099
- log2 fold change [3]: -0.01
- log2 fold change (duvelisib): -0.039
- log2 fold change (gandotinib): -0.334
- log2 fold change (tozasertib): -0.031
- log2 fold change [4]: -0.04
- log2 fold change (doramapimod): -0.005
- log2 fold change (ispinesib): -0.453 (active)

Target: DBR1 (UniProt Q9UK59)
- log2 fold change [1]: -0.034
- log2 fold change (crizotinib): -0.022
- log2 fold change [2]: 0.061
- log2 fold change [3]: -0.014
- log2 fold change (duvelisib): -0.072
- log2 fold change (gandotinib): 0.003
- log2 fold change (tozasertib): -0.051
- log2 fold change [4]: 0.01
- log2 fold change (doramapimod): 0.02
- log2 fold change (ispinesib): 0.058

Target: EEF1B2 (UniProt P24534)
- log2 fold change [1]: 0.003
- log2 fold change (crizotinib): -0.018
- log2 fold change [2]: -0.073
- log2 fold change [3]: 0.092
- log2 fold change (duvelisib): 0.04
- log2 fold change (gandotinib): -0.043
- log2 fold change (tozasertib): 0.052
- log2 fold change [4]: 0.013
- log2 fold change (doramapimod): -0.065
- log2 fold change (ispinesib): -0.024

Target: DMXL1 (UniProt Q9Y485)
- log2 fold change [1]: -0.012
- log2 fold change (crizotinib): -0.092
- log2 fold change [2]: 0.002
- log2 fold change [3]: 0.048
- log2 fold change (duvelisib): -0.011
- log2 fold change (gandotinib): -0.013
- log2 fold change (tozasertib): -0.03
- log2 fold change [4]: 0
- log2 fold change (doramapimod): 0.047
- log2 fold change (ispinesib): -0.217

Target: FAM122A (UniProt Q96E09)
- log2 fold change [1]: 0.077
- log2 fold change (crizotinib): -0.032
- log2 fold change [2]: -0.267
- log2 fold change [3]: -0.042
- log2 fold change (duvelisib): 0.059
- log2 fold change (gandotinib): -0.015
- log2 fold change (tozasertib): 0.038
- log2 fold change [4]: -0.015
- log2 fold change (doramapimod): 0.014
- log2 fold change (ispinesib): 0

Target: DHX16 (UniProt O60231)
- log2 fold change [1]: 0.023
- log2 fold change (crizotinib): -0.013
- log2 fold change [2]: 0.182
- log2 fold change [3]: -0.03
- log2 fold change (duvelisib): -0.013
- log2 fold change (gandotinib): -0.06
- log2 fold change (tozasertib): -0.02
- log2 fold change [4]: 0.053
- log2 fold change (doramapimod): -0.018
- log2 fold change (ispinesib): -0.01

Target: DNAJC7 (UniProt Q99615)
UniProt Q99615, sequence (Q99615 whole entry, looked up): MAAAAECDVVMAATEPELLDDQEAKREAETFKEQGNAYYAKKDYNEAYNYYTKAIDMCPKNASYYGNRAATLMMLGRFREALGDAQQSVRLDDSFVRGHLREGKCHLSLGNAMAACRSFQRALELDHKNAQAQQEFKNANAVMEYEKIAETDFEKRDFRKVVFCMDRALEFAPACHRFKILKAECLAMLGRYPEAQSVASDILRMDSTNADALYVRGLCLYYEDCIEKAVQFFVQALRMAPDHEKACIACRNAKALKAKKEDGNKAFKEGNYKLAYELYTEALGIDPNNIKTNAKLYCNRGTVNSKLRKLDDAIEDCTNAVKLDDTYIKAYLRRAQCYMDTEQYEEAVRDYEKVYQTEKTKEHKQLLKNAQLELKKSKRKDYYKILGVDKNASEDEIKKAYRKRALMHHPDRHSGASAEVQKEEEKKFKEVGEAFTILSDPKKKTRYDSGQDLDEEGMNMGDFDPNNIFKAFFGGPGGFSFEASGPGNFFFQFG
- log2 fold change [1]: 0.027
- log2 fold change (crizotinib): -0.014
- log2 fold change [2]: 0.048
- log2 fold change [3]: -0.028
- log2 fold change (duvelisib): 0.019
- log2 fold change (gandotinib): -0.088
- log2 fold change (tozasertib): -0.021
- log2 fold change [4]: 0.095
- log2 fold change (doramapimod): -0.057
- log2 fold change (ispinesib): 0.001

Target: DNAH11 (UniProt Q96DT5)
- log2 fold change [1]: -0.054
- log2 fold change (crizotinib): 0.071
- log2 fold change [2]: 0.062
- log2 fold change [3]: 0.695 (active)
- log2 fold change (duvelisib): 0.073
- log2 fold change (gandotinib): 0.104
- log2 fold change (tozasertib): -0.165
- log2 fold change [4]: -0.069
- log2 fold change (doramapimod): 0.037
- log2 fold change (ispinesib): -0.125

Target: CUX1 isoform 3 (UniProt P39880)
UniProt P39880, sequence (P39880 whole entry, looked up): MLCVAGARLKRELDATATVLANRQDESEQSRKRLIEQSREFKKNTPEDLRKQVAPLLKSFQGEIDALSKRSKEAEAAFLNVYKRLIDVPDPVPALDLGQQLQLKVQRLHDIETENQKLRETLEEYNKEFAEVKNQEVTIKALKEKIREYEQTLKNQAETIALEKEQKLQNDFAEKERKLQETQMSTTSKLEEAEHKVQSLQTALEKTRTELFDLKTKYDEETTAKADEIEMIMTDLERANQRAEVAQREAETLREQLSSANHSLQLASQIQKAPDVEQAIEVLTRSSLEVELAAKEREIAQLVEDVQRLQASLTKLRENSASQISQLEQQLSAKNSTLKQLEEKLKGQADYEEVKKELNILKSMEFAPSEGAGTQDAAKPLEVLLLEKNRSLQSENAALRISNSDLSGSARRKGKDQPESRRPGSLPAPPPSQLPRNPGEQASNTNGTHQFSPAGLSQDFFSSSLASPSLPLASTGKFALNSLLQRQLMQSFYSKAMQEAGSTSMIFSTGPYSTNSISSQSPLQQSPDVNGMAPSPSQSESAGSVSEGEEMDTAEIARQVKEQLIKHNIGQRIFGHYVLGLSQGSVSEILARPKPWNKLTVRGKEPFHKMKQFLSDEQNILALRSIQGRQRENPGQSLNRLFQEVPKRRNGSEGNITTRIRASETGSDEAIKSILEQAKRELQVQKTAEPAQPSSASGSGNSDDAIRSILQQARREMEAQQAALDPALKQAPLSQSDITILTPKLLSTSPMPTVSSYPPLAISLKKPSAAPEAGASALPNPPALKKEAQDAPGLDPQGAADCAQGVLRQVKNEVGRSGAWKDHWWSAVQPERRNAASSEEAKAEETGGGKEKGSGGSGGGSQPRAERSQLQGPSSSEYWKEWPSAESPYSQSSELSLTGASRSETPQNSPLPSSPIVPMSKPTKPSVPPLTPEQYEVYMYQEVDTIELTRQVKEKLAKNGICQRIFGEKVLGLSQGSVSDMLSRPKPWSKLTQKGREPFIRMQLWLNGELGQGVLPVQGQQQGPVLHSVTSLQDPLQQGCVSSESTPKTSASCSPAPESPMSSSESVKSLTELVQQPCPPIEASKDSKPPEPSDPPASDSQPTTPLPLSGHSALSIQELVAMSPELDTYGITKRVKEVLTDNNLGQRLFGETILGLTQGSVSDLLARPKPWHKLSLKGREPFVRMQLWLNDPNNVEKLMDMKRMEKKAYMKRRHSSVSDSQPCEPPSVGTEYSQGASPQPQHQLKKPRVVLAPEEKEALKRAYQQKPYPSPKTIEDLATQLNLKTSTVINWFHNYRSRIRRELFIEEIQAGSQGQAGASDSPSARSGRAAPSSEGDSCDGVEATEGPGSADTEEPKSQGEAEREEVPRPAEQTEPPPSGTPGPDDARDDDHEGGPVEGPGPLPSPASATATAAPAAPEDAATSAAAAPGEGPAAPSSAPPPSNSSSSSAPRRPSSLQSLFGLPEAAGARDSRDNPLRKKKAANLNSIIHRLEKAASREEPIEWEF
- log2 fold change [1]: 0.02
- log2 fold change (crizotinib): -0.023
- log2 fold change [2]: 0.086
- log2 fold change [3]: -0.002
- log2 fold change (duvelisib): 0.064
- log2 fold change (gandotinib): -0.048
- log2 fold change (tozasertib): 0.029
- log2 fold change [4]: -0.026
- log2 fold change (doramapimod): 0.019
- log2 fold change (ispinesib): -0.101

Target: EFL1 (UniProt Q7Z2Z2)
UniProt Q7Z2Z2, sequence (Q7Z2Z2 whole entry, looked up): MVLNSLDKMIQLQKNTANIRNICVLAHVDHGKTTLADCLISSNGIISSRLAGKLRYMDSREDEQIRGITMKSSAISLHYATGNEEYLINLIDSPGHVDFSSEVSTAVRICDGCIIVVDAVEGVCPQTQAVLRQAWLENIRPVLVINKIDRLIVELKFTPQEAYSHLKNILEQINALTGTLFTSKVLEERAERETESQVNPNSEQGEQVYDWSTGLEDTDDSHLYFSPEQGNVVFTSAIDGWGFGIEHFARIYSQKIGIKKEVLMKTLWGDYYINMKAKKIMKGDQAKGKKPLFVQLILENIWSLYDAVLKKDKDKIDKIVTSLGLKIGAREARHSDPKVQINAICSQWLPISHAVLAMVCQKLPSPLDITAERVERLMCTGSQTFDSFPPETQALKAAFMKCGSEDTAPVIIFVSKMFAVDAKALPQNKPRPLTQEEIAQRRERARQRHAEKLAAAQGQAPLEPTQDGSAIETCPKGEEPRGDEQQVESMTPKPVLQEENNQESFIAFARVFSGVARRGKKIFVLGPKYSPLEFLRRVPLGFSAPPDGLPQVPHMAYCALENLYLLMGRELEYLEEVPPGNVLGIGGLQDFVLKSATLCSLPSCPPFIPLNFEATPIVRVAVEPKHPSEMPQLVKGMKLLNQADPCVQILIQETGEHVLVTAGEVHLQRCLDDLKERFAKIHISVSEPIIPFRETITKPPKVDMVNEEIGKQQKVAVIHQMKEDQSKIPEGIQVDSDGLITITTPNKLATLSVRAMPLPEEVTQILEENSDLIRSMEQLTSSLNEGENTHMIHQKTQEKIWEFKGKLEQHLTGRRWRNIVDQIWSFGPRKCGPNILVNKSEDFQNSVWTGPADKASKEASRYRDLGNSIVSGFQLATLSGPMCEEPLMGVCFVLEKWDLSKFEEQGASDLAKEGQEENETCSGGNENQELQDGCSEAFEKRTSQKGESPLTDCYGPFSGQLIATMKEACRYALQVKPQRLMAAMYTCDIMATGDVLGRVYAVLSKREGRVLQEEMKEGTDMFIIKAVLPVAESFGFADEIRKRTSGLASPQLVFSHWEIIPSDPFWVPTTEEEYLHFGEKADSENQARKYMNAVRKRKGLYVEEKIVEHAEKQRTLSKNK
- log2 fold change [1]: 0.02
- log2 fold change (crizotinib): -0.055
- log2 fold change [2]: 0.074
- log2 fold change [3]: 0.016
- log2 fold change (duvelisib): 0.002
- log2 fold change (gandotinib): -0.056
- log2 fold change (tozasertib): -0.009
- log2 fold change [4]: 0.029
- log2 fold change (doramapimod): -0.013
- log2 fold change (ispinesib): -0.018
